Screening data (PubChem)
Only some compounds are listed: those with a hit (about 28% of all), similar ones and a draw of the others.
PLK1 kinase inh: blocks human PLK1 kinase activity. P53350. recombinant PLK1 kinase, TR-FRET peptide phosphorylation. inhibition, % at 10 µM. 97,000 tested, 0.53% active. AID 619;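 active = inhibition of 50% or more in the single-concentration screen; inactive = inhibition below 50%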;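 note: 0% = DMSO max control and 100% = H-89 dihydrochloride min control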
Target sequence (P53350 whole entry, looked up): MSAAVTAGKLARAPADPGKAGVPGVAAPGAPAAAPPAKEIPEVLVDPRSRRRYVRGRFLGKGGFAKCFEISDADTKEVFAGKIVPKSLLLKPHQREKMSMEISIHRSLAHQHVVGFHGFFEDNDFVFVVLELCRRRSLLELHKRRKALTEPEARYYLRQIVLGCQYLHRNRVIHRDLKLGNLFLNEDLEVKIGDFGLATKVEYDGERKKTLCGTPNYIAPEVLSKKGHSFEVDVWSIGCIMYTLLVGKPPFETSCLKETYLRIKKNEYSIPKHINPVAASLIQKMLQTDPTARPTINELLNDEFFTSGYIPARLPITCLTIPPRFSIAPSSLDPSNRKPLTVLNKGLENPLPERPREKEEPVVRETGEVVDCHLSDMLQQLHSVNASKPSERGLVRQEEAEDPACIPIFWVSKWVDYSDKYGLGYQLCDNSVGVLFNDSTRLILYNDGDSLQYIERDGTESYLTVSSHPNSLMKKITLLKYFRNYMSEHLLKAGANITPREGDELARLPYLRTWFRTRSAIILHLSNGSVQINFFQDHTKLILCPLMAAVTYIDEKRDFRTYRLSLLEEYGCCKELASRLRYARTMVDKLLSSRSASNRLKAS
CYP2C9 activ: activators of human CYP2C9. P11712. 96,000 tested, 1.4% active. AID 1024. activation factor at 5 µM. recombinant CYP2C9, luciferin-H conversion, luminescence; hits give high values; factor 1 = untreated enzyme, 0 = blocked;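 active = activation factor of 2 or more for CYP2C9 at a 5 µM dose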;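 note: 0 = sulfaphenazole-blocked wells and 1 = vehicle-only wells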
CYP2C9 inh: inhibitors of human CYP2C9. P11712. inhibition, % at 5 µM. 96,000 tested, 20% active. AID 777. CYP2C9 Supersomes, luciferin-H conversion, luminescence;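 active = blocking of liver enzyme CYP2C9 beyond about 50% at 5 µM, limit read from the data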
PLK1 PBD inh: inhibitors of human Plk1 polo box domain binding | Plk1 PBD phosphopeptide binding, fluorescence polarization | inhibition, %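 (tested at about 20 µM)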 | 97,000 tested, 0.13% active | AID 693; in the data active = inhibition above about 34%, passing the limit was not always enough
CYP2C19 inh: blocks human cytochrome P450 2C19; CYP2C19 Supersomes, luciferin-H EGE luminescence, 30 min; inhibition, % at 5 µM; 96,000 tested, 21% active; P33261;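 active = CYP2C19 inhibition above a set limit at 5 µM in the primary screen, cut at about 50% in these data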;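 note: plate controls were negative control wells for no effect and 2.5 mM tranylcypromine positive control for full effect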
CYP2C19 act: activators of human cytochrome P450 2C19 | P33261 | recombinant CYP2C19, luciferin-H EGE luminescence; hits give high values; 0 = fully inhibited enzyme, 1 = untreated enzyme | activation factor at 5 µM | 96,000 tested, under 10 active;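 active = activation factor of at least 2 at 5 µM in the primary screen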;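 note: 0 = wells with 2.5 mM tranylcypromine and 1 = vehicle-only wells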
Starred values were filed as active, the others as inactive; x = no result shown.

SMILES | PLK1 kinase inh | CYP2C9 activ | CYP2C9 inh | PLK1 PBD inh | CYP2C19 inh | CYP2C19 act
COc1ccccc1CC1(C)NC(=O)N(CC(=O)Nc2cc(C)on2)C1=O (stereo not given) | -5 | 0.7 | 28 | -7 | 4 | 1
CN(c1ccccc1)S(=O)(=O)c1cc(C(=O)c2nccn2C)ccc1Cl | -2 | 0.1 | 91* | -40 | 99* | 0
O=C(CS(=O)CC(=O)N(CC(=O)NC1CCCC1)C1CCCC1)Nc1ccc(F)cc1 (stereo not given) | -12 | 1 | 0 | 9 | -14 | 1.1
C=CCNC(=S)N1CCN(c2ncc3c(=O)c(C(=O)O)cn(CC)c3n2)CC1 | 5 | 1.1 | -5 | -44 | -11 | 1.1
Cc1c(Br)c([N+](=O)[O-])nn1CC(=O)NCc1cccs1 | -2 | 1.1 | -9 | -15 | 23 | 0.8
CCCCCc1c(C)nc(Nc2ccccc2)[nH]c1=O | 1 | 0.9 | 12 | 2 | 42 | 0.6
Cc1ccc2[nH]c3c(=O)n(CCN4CCOCC4)cnc3c2c1 | -7 | 1 | -4 | 7 | 8 | 0.9
COCCNC(=O)C1CC(=O)N(CCc2ccccc2)C1 (stereo not given) | -5 | 1.1 | -13 | -9 | 22 | 0.8
CC(NC(=O)c1ccccc1)c1nc2ccccc2n1Cc1ccc(C#N)cc1 (stereo not given) | -8 | 0.5 | 49 | 1 | 30 | 0.7
CCOC(=O)c1c2ccc(OCC(=O)N/N=C/c3ccc(C)cc3)cc2n2ccccc12 | -23 | 0.3 | 65* | 1 | 36 | 0.6
O=C(CC1(O)C(=O)Nc2ccccc21)c1ccc2c(c1)OCO2 (stereo not given) | 6 | 0.8 | 20 | -3 | -2 | 1
CCCCC(=O)Nc1ccc(C(=O)N2CCC(C(=O)OCC)CC2)cc1 | -14 | 0.5 | 54* | 27 | 68* | 0.3
CC(=O)N(CCO)Cc1cc2cc(C)cc(C)c2[nH]c1=O | 2 | 0.9 | 8 | 29 | 1 | 1
CCOC(=O)C1=C(C)NC(=O)NC1c1ccc(C)o1 (stereo not given) | 69* | 0.9 | 12 | 18 | 8 | 0.9
O=C(O)C(CC(=O)N1CCOCC1)NCc1ccccc1 (stereo not given) | -12 | x | x | -9 | x | x
O=C1c2ccccc2C(Nc2ccc(S(=O)(=O)N3CCCCCC3)cc2)N1Cc1ccco1 (stereo not given) | -15 | 0 | 97* | 18 | 36 | 0.6
O=S(Cc1cc(Oc2ccccc2)nc(-c2ccccc2)n1)c1ccccc1 (stereo not given) | -4 | 0.2 | 78* | 12 | 84* | 0.2
CC1CC(C)CN(c2ccc(C(=O)OCC(=O)NC3CCCc4ccccc43)cc2[N+](=O)[O-])C1 (stereo not given) | -4 | 0.5 | 52* | 4 | 22 | 0.8
Cn1c(=O)c2c(nc(Br)n2Cc2ccccc2Cl)n(C)c1=O | -19 | 0.6 | 44 | 16 | 77* | 0.2
CSc1nc(C)c2c(n1)OC(CN1C(=O)c3ccccc3C1=O)C2 (stereo not given) | x | 0.8 | 15 | x | 7 | 0.9
CCOc1ccc(C2C=C(c3ccccc3)Nc3ncnn32)cc1 (stereo not given) | -7 | 0.7 | 30 | -18 | 4 | 1
COc1cccc(NC(=O)COC(=O)c2cccnc2)c1 | -3 | 0.7 | 35 | -30 | 67* | 0.3
C=CCn1c(Cc2csc(N)n2)nnc1SCC(=O)Nc1ccc(C(=O)OCC)cc1 | -19 | 0.6 | 43 | -21 | 32 | 0.7
CN1CCN(c2nc(N3CCN(c4ccccc4)CC3)ncc2F)CC1 | -12 | 0.8 | 19 | -17 | 62* | 0.4
Cc1cc(C)n2c(SCc3c(C)noc3C)nnc2n1 | -14 | x | x | -12 | x | x
SMILES | PLK1 kinase inh | CYP2C9 activ | CYP2C9 inh | PLK1 PBD inh | CYP2C19 inh | CYP2C19 act
CN(C)c1ccc(/C=C/C(=O)c2cccc(Br)c2)cc1 | -38 | 0.6 | 44 | -181 | 93* | 0.1
NC(=O)NCC12CC3CC(CC(C3)C1)C2 | 6 | 1.1 | -6 | 14 | 1 | 1
CC1=C(C#N)C(c2ccoc2)C(C(=O)OCc2ccccc2)=C(N)S1 (stereo not given) | -5 | 0 | 100* | 20 | 98* | 0
NC(=O)C1(N2CCCCC2)CCN(CC(=O)Nc2cc(Cl)ccc2Cl)CC1 | -13 | 1.5 | -45 | -22 | 34 | 0.7
COc1ccc(OC)c(C(=O)COC(=O)c2ccc(C)o2)c1 | x | 1.9 | -87 | x | 93* | 0.1
O=C(NNc1nc(-c2ccccc2)cs1)c1ccccc1 | -13 | 0.5 | 53* | 11 | 40 | 0.6
O=C(CN1CC(=O)Oc2ccccc21)OCC(=O)c1cccc(Br)c1 | -13 | 0.9 | 8 | 14 | 11 | 0.9
CC12CC(c3ccccc3O1)C(C(=O)NCc1ccccc1)C(=O)N2 (stereo not given) | -1 | 0.8 | 21 | -13 | 60* | 0.4
Cc1csc(NC(=O)CSc2nnc(-c3ccncc3)o2)n1 | 15 | 0.7 | 29 | -1 | 55* | 0.5
COCCN1C(=O)c2ccc(C(=O)O)cc2C1=O | 10 | 0.5 | 55* | 17 | 15 | 0.9
CCn1c(NC(=O)Nc2cccc(C)c2C)cc2sccc21 | 10 | 0.7 | 26 | 5 | 47 | 0.5
CC(=O)Nc1ccc(NC(=O)CN(C)CCC#N)cc1 | -14 | 1.4 | -36 | -18 | -17 | 1.2
O=C(Nc1ccc2c(c1)OCCO2)C1CCN(C(=O)c2ccccc2)CC1 | -2 | x | x | 30 | 9 | 0.9
O=C(Nc1ccc(S(=O)(=O)Nc2nccs2)cc1)c1cc(-c2ccccc2Cl)nc2ccccc12 | -18 | 0.5 | 52* | -16 | 18 | 0.8
Cc1ccc(-n2c3c(c(=O)[nH]c2=S)C(C(F)(F)F)(C(F)(F)F)NC(=O)N3)cc1 | -2 | 0.5 | 54* | -15 | -6 | 1.1
Cc1sc2nc(C)n(/N=C/c3ccccc3O)c(=O)c2c1C | -3 | 1.1 | -10 | 1 | 86* | 0.1
O=c1[nH]c(=S)c2c(n1-c1ccccc1)CCC2 | -14 | 1.2 | -21 | -9 | 23 | 0.8
CN=C1SC(CC(=O)Nc2sc(C)c(C)c2C(=O)OC)C(=O)N1C (stereo not given) | 5 | 0.4 | 58* | 3 | 48 | 0.5
CCOC(=O)C(Cc1ccccc1)NC(=O)CCc1c(C)nc2nc(C)nn2c1C (stereo not given) | -15 | 1.1 | -11 | -10 | -1 | 1
COc1cccc(NC(=O)COc2ccc(C)cc2)c1 | -3 | x | x | -9 | x | x
C=CCn1c(Cc2cccs2)nnc1SC/C=C/c1ccccc1 | -8 | 0.4 | 58* | 10 | 70* | 0.3
Cc1ccc(C2C(C#N)=C(N)Oc3c2sc2ccccc32)o1 (stereo not given) | -3 | 0.2 | 81* | -122 | 63* | 0.4
CN(Cc1nc(-c2cccnc2)no1)S(=O)(=O)c1ccccc1 | -9 | 0.9 | 15 | -14 | 74* | 0.3
Cc1ncsc1C(=O)N1N=C2/C(=C/c3ccccc3)CCCC2C1c1ccccc1 (stereo not given) | -24 | 0.5 | 52* | -11 | 6 | 0.9
Cc1ccc(C)n1-c1ccc(-c2nnc3n2CCCCC3)s1 | -4 | 0.4 | 64* | -26 | 37 | 0.6
Cc1ccc(C(=O)NNS(=O)(=O)c2ccccc2[N+](=O)[O-])cc1 | -3 | x | x | 0 | x | x
O=C(NC1=NCCS1)c1cccc(S(=O)(=O)N2CCCCC2)c1 | -8 | 0.9 | 6 | 3 | 45 | 0.5
Cc1ccc(S(=O)(=O)Nc2ccc(NC(=O)CN3CCCCC3)cc2)cc1 | -15 | 0.3 | 72* | 6 | 3 | 1
